{
  "source": "PubChem BioAssay AID1347076",
  "about": "(National Center for Advancing Translational Sciences (NCATS), 2019)",
  "note": "Screen size: about 400,000 compounds; about 13,000 (3.2%) were called active. Another 18% or so got no clear call; they are omitted. The call rests on the fitted dose curve; in most records, active means well fitted cell-killing curve with a large enough effect; inconclusive means small, poorly fitted or top-dose-only effect, or effect the other way; inactive means flat fitted curve, though single readings scatter. The entries come from a sample that favours actives as a whole. On the % scale 0 is the no-effect control and ±100 the full control effect; potency means the concentration at half of the fitted maximal effect.",
  "data": [
    {"assay": "qHTS assay for MDR1-selective chemotherapeutics: Primary screen using the drug-selected MDR subline cells KB-V1; further: nearly all actives have a fitted effect of over 60% in size", "settings": "KB-V1 MDR cells viability, CellTiter-Glo, 72 h; series mostly up to 46.1 µM; activity change, negative = cytotoxicity: at the top concentration", "method_in_brief": "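Luminescent ATP read-out (CellTiter-Glo, 10 min) measures survival of drug-selected KB-V1 MDR cells after 72 h, 37 degrees C compound exposure. Medium: phenol-red-free DMEM, 10% FBS. Values from fitted concentration-response curves.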", "values": [
      {"compound": "COC(=O)C1=C(c2ccc(-c3ccccc3)c(F)c2)C[C@@H]2CC[C@H]1N2C(=O)NCc1ccc(F)cc1", "Potency": "20.6 µM (active)"},
      {"compound": "COC(=O)C1=C(c2ccc(OCc3ccccc3)cc2)C[C@@H]2CC[C@H]1N2C(=O)NCc1ccc(Cl)cc1", "Potency": "14.6 µM (active)"},
      {"compound": "CC1CC=CCC12C(=O)NC(=S)NC2=O", "note": "(configuration not stated)", "activity change, negative = cytotoxicity": "26.6% (inactive)"},
      {"compound": "CN(C)C(=O)Oc1ccc2c(c1)O/C(=C\\c1ccccc1)C2=O", "activity change, negative = cytotoxicity": "27.1% (inactive)"},
      {"compound": "CC1([N+](=O)[O-])COP(=O)(Nc2ccc(F)cc2)OC1", "note": "(configuration not stated)", "activity change, negative = cytotoxicity": "-1.71% (inactive)"},
      {"compound": "CC(=O)NCC1=C(c2ccc3ccccc3c2)C[C@@H]2CC[C@H]1N2Cc1ccco1", "activity change, negative = cytotoxicity": "-2.27% (inactive)"},
      {"compound": "CSCCC(c1nnnn1C(C)(C)C)N1CCC(n2c(=O)[nH]c3ccccc32)CC1", "note": "(configuration not stated)", "activity change, negative = cytotoxicity": "-15.9% (inactive)"},
      {"compound": "c1ccc(C(CN2CCCCC2)c2ccccc2)cc1", "activity change, negative = cytotoxicity": "3.49% (inactive)"},
      {"compound": "O=C1CC(=O)N(Cc2ccccc2)C(=O)N1CCCCCCN1C(=O)CC(=O)N(Cc2ccccc2)C1=O", "activity change, negative = cytotoxicity": "-0.0512% (inactive)"},
      {"compound": "CCCCCn1c(=O)c(C(=O)NCc2ccccn2)c(O)c2ccccc21", "Potency": "14.6 µM (active)"},
      {"compound": "COc1ccc2c(c1)NP(=S)(c1ccccc1)N2", "note": "(configuration not stated)", "activity change, negative = cytotoxicity": "4.13% (inactive)"},
      {"compound": "COc1cccc(C(=O)N2C[C@H]3C[C@@H](C2)c2cccc(=O)n2C3)c1", "activity change, negative = cytotoxicity": "14.6% (inactive)"},
      {"compound": "NC(=O)Cn1cc(C(=O)c2ccccc2F)c2ccccc21", "activity change, negative = cytotoxicity": "0% (inactive)"},
      {"compound": "Cc1cccc(NC(=O)OC2CN3CCC2CC3)c1", "note": "(configuration not stated)", "activity change, negative = cytotoxicity": "-1.06% (inactive)"},
      {"compound": "O=C1NC(=O)C(CCOc2ccccc2)(CCc2ccccc2)C(=O)N1", "activity change, negative = cytotoxicity": "-5.14% (inactive)"},
      {"compound": "CCn1cc(CN2CCCC(C(=O)c3cccc(C(F)(F)F)c3)C2)cn1", "note": "(configuration not stated)", "activity change, negative = cytotoxicity": "4.08% (inactive)"},
      {"compound": "O=C(Nc1cccc2ccccc12)N1CCC2(CC1)OCCO2", "activity change, negative = cytotoxicity": "12.5% (inactive)"},
      {"compound": "CC(C)Nc1nc(Cl)nc(NC(C)C)n1", "activity change, negative = cytotoxicity": "0% (inactive)"},
      {"compound": "S=C(NCCc1ccccc1)N1Cc2cc(N3CCOCC3)ccc2-n2nncc2C1", "activity change, negative = cytotoxicity": "-17% (inactive)"},
      {"compound": "CC(C)(C)c1ccc(OC(=O)N2CCCCC2)cc1", "activity change, negative = cytotoxicity": "17.3% (inactive)"},
      {"compound": "CC(=O)OC1C2(CC3N4C(=O)C5(CO)SSC4(CC31O)C(=O)N5C)OC(C)C(C)(C)C2=O", "note": "(configuration not stated)", "Potency": "2.31 µM (active)"},
      {"compound": "CCCCCn1c(=O)c(C(=O)Nc2c(C)n(C)n(-c3ccccc3)c2=O)c(O)c2ccccc21", "Potency": "2.06 µM (active)"},
      {"compound": "CC12CCC(O)CC1CCC1C2CCC2(C)C(C(=O)CC(O)C(F)(F)F)CCC12", "note": "(configuration not stated)", "Potency": "23.1 µM (active)"},
      {"compound": "C[C@]12CCC3C(CC[C@H]4C[C@@H](O)CC[C@]34C)C1C[C@@H](O)[C@H]2O", "note": "(some centres not stated)", "activity change, negative = cytotoxicity": "16% (inactive)"},
      {"compound": "c1cc2c(cc1C1OCC3C(c4ccc5c(c4)OCO5)OCC13)OCO2", "note": "(configuration not stated)", "activity change, negative = cytotoxicity": "0% (inactive)"},
      {"compound": "CCOC(=O)c1c(-c2ccccc2)oc2ccc(OC(=O)N(C)C)cc12", "Potency": "16.4 µM (active)"},
      {"compound": "O=c1c2ccccc2[nH]c(=S)n1-c1cccc(Cl)c1", "activity change, negative = cytotoxicity": "-10.3% (inactive)"},
      {"compound": "O=C1C2CCN(CC2)C1(CO)CO", "activity change, negative = cytotoxicity": "15.5% (inactive)"},
      {"compound": "O=c1[nH]c2ccccc2n1C1CCN(C(c2ccnc3ccccc23)c2nnnn2Cc2ccccc2)CC1", "note": "(configuration not stated)", "activity change, negative = cytotoxicity": "-0.478% (inactive)"},
      {"compound": "O=C(NCC1=C(c2ccc3ccccc3c2)C[C@@H]2CC[C@H]1N2Cc1ccco1)c1cccs1", "activity change, negative = cytotoxicity": "-8.15% (inactive)"},
      {"compound": "COc1ccc(NC(=O)N2Cc3ccccc3-n3nncc3C2)cc1", "activity change, negative = cytotoxicity": "0.781% (inactive)"},
      {"compound": "Cn1cc(C(=O)OCC(=O)N2CCCC2)c2ccccc21", "Potency": "23.1 µM (active)"},
      {"compound": "COC1=C[C@@H]2[C@@H]3Cc4ccc(OC)c(O)c4[C@]2(CCN3C)CC1=O", "activity change, negative = cytotoxicity": "-0.303% (inactive)"},
      {"compound": "C[C@H]1CN([C@@H](C)CO)C(=O)CCCn2nncc2CO[C@H]1CN(C)C(=O)Oc1ccccc1", "activity change, negative = cytotoxicity": "90.2% (inactive)"},
      {"compound": "Cc1ccc(N2C(=O)NC(=O)C(CCc3ccncc3)(Cc3cccc(Cl)c3Cl)C2=O)cc1", "note": "(configuration not stated)", "activity change, negative = cytotoxicity": "0% (inactive)"},
      {"compound": "CCc1ccc(OCC(=O)N2CCN(CC(=O)Nc3ccccc3Cl)CC2)cc1", "activity change, negative = cytotoxicity": "1.08% (inactive)"},
      {"compound": "C/C(=N/O)c1ccc2ccc3ccccc3c2c1", "Potency": "3.26 µM (active)"},
      {"compound": "Fc1ccc(C2N3CCCN23)cc1", "note": "(configuration not stated)", "Potency": "inactive"},
      {"compound": "Cc1cc(C(=O)OCC(=O)Nc2c(F)cccc2F)c(C)n1C1CC1", "activity change, negative = cytotoxicity": "13.9% (inactive)"},
      {"compound": "Cc1nn(-c2ccccc2)c(C)c1NC(=O)COC(=O)Cc1ccccc1", "activity change, negative = cytotoxicity": "-1.45% (inactive)"},
      {"compound": "O=C(CCC(=O)N1C[C@H]2C[C@@H](C1)c1cccc(=O)n1C2)NCc1ccccc1C(F)(F)F", "activity change, negative = cytotoxicity": "-0.253% (inactive)"},
      {"compound": "Cc1cc(-c2ccc(N)c(C)c2)ccc1N", "activity change, negative = cytotoxicity": "-4.88% (inactive)"}
    ]}
  ]
}
